These results are taken from PubChem BioAssay AID2187 (The Scripps Research Institute Molecular Screening Center, 2009).

Hit rate of the full screen: of about 1,300 compounds, about 1,200 (92%) were called active.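 How the source made its calls: active means inhibition of the VIM-2 beta-lactamase enzyme above about 11% from the earlier first-round screen (limit read from the data); inactive means the rest.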 So high a share suggests a set chosen from earlier hits. Not all results are given here.

This experiment deals with VIM-2 metallo-beta-lactamase (Pseudomonas aeruginosa). Put plainly: inhibition of VIM-2 nitrocefin hydrolysis – biochemical, epi-absorbance, hits shared with IMP-1 screen, confirmation (AID 2187).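 Further: 0% = VIM-2 with DMSO and 100% = buffer wells without enzyme.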 To be noted: purified VIM-2, nitrocefin hydrolysis, at 5.6 µM, hits give high values.
One may read the inhibition as the change of the read-out against control, counted positive when it falls. On to `Cc1cc(OCc2cc(C(=O)O)oc2C)c2c3c(c(=O)oc2c1)CCCC3`, for which the inhibition was 73.5% (active).

As for `Cc1cc(=O)oc2c(C)c(OCC(=O)N3CCN(Cc4ccc5c(c4)OCO5)CC3)ccc12`, the inhibition was 58.3% (active).
